Data: the supplement of paper PMC4894684
Structures can show the parent of a compound that is named as a salt. ± gives the standard deviation of the averaged measurements.

system: Toxoplasma gondii RH (in HFF); test: parasite growth relative to the screen mean (all compounds = 100%); higher = less inhibition of parasite growth; conditions: 5 µM; 72 h; oxygen 21 %
Summary of the method: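 Growth values are relative to the mean of the whole screen and averaged over duplicate screens, with all compounds together set to 100%. Parasites (RH β-Gal–GFP Toxoplasma, MOI 1:5) were added within 2 h of pinning compounds at 5 µM final onto confluent human foreskin fibroblasts and grown 72 h at 21% O2. Parasite number came from CPRG β-Gal readings against in-plate standard curves.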

Row | Structure (SMILES) | parasite growth [%]
1 | CCCN(CCC)[C@@H]1CCc2c(OC)cccc2[C@@H]1C [(+)-UH 232 maleate] | 115 ± 20
2 | COc1ccc2c(c1)c(CCN1CCOCC1)c(C)n2C(=O)c1cccc(Cl)c1Cl | 145 ± 22
3 | CCC1(C2=NCCN2)Cc2ccccc2O1 (stereo unspecified) [Efaroxan hydrochloride] | 113 ± 6.3
4 | CCCN1CCC[C@@H]2Cc3n[nH]cc3C[C@H]21 [(-)-Quinpirole hydrochloride] | 143.8 ± 1.3
5 | O=c1[nH]oc2c1CCNC2 [THIP hydrochloride] | 119 ± 21
6 | CO[C@]12C[C@@H](COC(=O)c3cncc(Br)c3)CN(C)[C@@H]1Cc1cn(C)c3cccc2c13 [Nicergoline] | 126 ± 5.7
